Measurements reported in PubChem BioAssay (Tox21).
Where “and” joins values, the source holds several entries; their conditions need not be identical. Equal entries are not always repeated. Results filed as inconclusive are left out. A structure can be active in one record and inactive in another. Calls of active or inactive are those of the source. Calls follow the shape of the dose curve; as a rule, active = well fitted curve in the direction sought with a large enough effect in the repeat runs; inconclusive = weak or mixed curves; inactive = no such curve, though single readings can be large; an effect the other way counts as inactive or inconclusive.

Key:
[1] = A CellTox Green Cytotoxicity Assay to monitor cytotoxicity in HEK293 cells - 40 hour (AID 1224871); also: nearly all actives have a fitted effect of over 45% in size; also: potency is read from the fitted curve at half-maximal effect
Summary of the method: (§1)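 Fluorescence from a DNA-binding dye excluded by viable cells was measured repeatedly in the same HEK293 wells (600 cells/well) during continuous compound exposure at 37 C. Each assay gives one read point: 0, 8, 16, 24, 32 or 40 h.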

[2] = qHTS RealTime-Glo MT Cell Viability Assay in HEK293 cells - 16 hour (AID 1224872); also: nearly all actives have a fitted effect of over 50% in size; also: potency is read from the fitted curve at half-maximal effect
Summary of the method: (§2)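 HEK293 cells were seeded at 600 cells/well together with NanoLuc luciferase and cell-permeant prosubstrate, preincubated 5 h at 37 C/5% CO2, then given compound in DMSO by pintool. Luminescence from viable-cell prosubstrate reduction was read repeatedly over 40 h.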

[3] = qHTS RealTime-Glo MT Cell Viability Assay in HepG2 cells - 8 hour (AID 1224873); also: nearly all actives have a fitted effect of over 55% in size
Summary of the method: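 HepG2 cells (600/well) mixed with RealTime-Glo MT reagent, settled 5 h at 37 C/5% CO2 before compound addition. Nonlytic NanoLuc luminescence from viable-cell prosubstrate reduction read repeatedly during 40 h treatment at 37 C.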

[4] = qHTS RealTime-Glo MT Cell Viability Assay in HEK293 cells - 40 hour (AID 1224874); details: RealTime-Glo luminescence; max response: stronger effect = lower value; also: nearly all actives have a fitted effect of over 50% in size; also: potency is read from the fitted curve at half-maximal effect
Summary of the method: (§3)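 Luminescence, which tracks viable cell number through reduction of the prosubstrate to a NanoLuc substrate, was read over continuous 37 C culture. Cells (600/well) were premixed with reagent and rested 5 h before 23 nL of compound in DMSO was pinned.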

[5] = A CellTox Green Cytotoxicity Assay to monitor cytotoxicity in HEK293 cells - 24 hour (AID 1224875); also: series mostly up to about 77 µM; nearly all actives have a fitted effect of over 45% in size
Summary of the method: as §1

[6] = A CellTox Green Cytotoxicity Assay to monitor cytotoxicity in HepG2 cells - 16 hour (AID 1224876); also: nearly all actives have a fitted effect of over 45% in size; also: potency is read from the fitted curve at half-maximal effect
Summary of the method: (§4)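 Real-time cytotoxicity: fluorescence of a cell-impermeant cyanine dye binding DNA of dead HepG2 cells, measured repeatedly (0–40 h) during compound exposure at 37 C. Cells seeded 600/well with reagent, dosed after 5 h.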

[7] = qHTS RealTime-Glo MT Cell Viability Assay in HepG2 cells - 32 hour (AID 1224877); also: nearly all actives have a fitted effect of over 55% in size; also: potency is read from the fitted curve at half-maximal effect
Summary of the method: (§5)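 HepG2 cells were seeded at 600 cells/well together with NanoLuc luciferase and a cell-permeant prosubstrate, preincubated 5 h at 37 C/5% CO2, then pin-dosed with compounds in DMSO. Nonlytic luminescence from viable cells was read at each time point.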

[8] = A CellTox Green Cytotoxicity Assay to monitor cytotoxicity in HepG2 cells - 24 hour (AID 1224878); also: nearly all actives have a fitted effect of over 45% in size; also: potency is read from the fitted curve at half-maximal effect
Summary of the method: as §4

[9] = A CellTox Green Cytotoxicity Assay to monitor cytotoxicity in HepG2 cells - 40 hour (AID 1224879); also: nearly all actives have a fitted effect of over 40% in size; also: potency is read from the fitted curve at half-maximal effect
Summary of the method: as §4

[10] = qHTS RealTime-Glo MT Cell Viability Assay in HEK293 cells - 0 hour (AID 1224880)
Summary of the method: as §3

[11] = A CellTox Green Cytotoxicity Assay to monitor cytotoxicity in HEK293 cells - 32 hour (AID 1224881); also: nearly all actives have a fitted effect of over 40% in size; also: potency is read from the fitted curve at half-maximal effect
Summary of the method: as §1

[12] = A CellTox Green Cytotoxicity Assay to monitor cytotoxicity in HepG2 cells - 0 hour (AID 1224882); also: nearly all actives have a fitted effect of over 35% in size
Summary of the method: as §4

[13] = A CellTox Green Cytotoxicity Assay to monitor cytotoxicity in HepG2 cells - 32 hour (AID 1224883); also: nearly all actives have a fitted effect of over 50% in size; also: potency is read from the fitted curve at half-maximal effect
Summary of the method: as §4

[14] = A CellTox Green Cytotoxicity Assay to monitor cytotoxicity in HEK293 cells - 8 hour (AID 1224884); also: nearly all actives have a fitted effect of over 35% in size
Summary of the method: as §1

[15] = qHTS RealTime-Glo MT Cell Viability Assay in HepG2 cells - 16 hour (AID 1224885); also: nearly all actives have a fitted effect of over 50% in size
Summary of the method: as §5

[16] = qHTS RealTime-Glo MT Cell Viability Assay in HEK293 cells - 24 hour (AID 1224886); also: nearly all actives have a fitted effect of over 50% in size; also: potency is read from the fitted curve at half-maximal effect
Summary of the method: as §2

[17] = A CellTox Green Cytotoxicity Assay to monitor cytotoxicity in HEK293 cells - 16 hour (AID 1224888); also: nearly all actives have a fitted effect of over 35% in size
Summary of the method: as §1

[18] = qHTS RealTime-Glo MT Cell Viability Assay in HepG2 cells - 0 hour (AID 1224889); also: nearly all actives have a fitted effect of over 50% in size
Summary of the method: as §5

[19] = A CellTox Green Cytotoxicity Assay to monitor cytotoxicity in HepG2 cells - 8 hour (AID 1224890); also: nearly all actives have a fitted effect of over 45% in size; also: potency is read from the fitted curve at half-maximal effect
Summary of the method: as §4

[20] = qHTS RealTime-Glo MT Cell Viability Assay in HEK293 cells - 8 hour (AID 1224887); also: nearly all actives have a fitted effect of over 50% in size; also: potency is read from the fitted curve at half-maximal effect
Summary of the method: as §3
% is scaled to controls: 0 for no effect and ±100 for the full control effect.

Cc1ccccc1C=O
inactive: Potency [1] | Potency [2] | Potency [3] | max response [4] 5.78% and -0.406% | Potency [5] | Potency [6] | Potency [7] | Potency [8] | Potency [9] | Potency [10] | Potency [11] | Potency [12] | Potency [13] | Potency [14] | Potency [15] | Potency [16] | Potency [17] | Potency [18] | Potency [19]

CCCCC(=O)O
inactive: Potency [1] | Potency [2] | Potency [3] | max response [4] 6.05% and 6.12% | Potency [5] | Potency [6] | Potency [7] | Potency [8] | Potency [9] | Potency [10] | Potency [11] | Potency [12] | Potency [13] | Potency [14] | Potency [15] | Potency [16] | Potency [17] | Potency [18] | Potency [19]

CC(CN1c2ccccc2Sc2ccccc21)N(C)C (stereo unspecified)
54.9 µM (active) and inactive: Potency [1] | Potency [11]
active: Potency [2] 39.3 µM and 30.9 µM | Potency [4] 39.3 µM and 43.6 µM and 6.01 µM | Potency [8] 49 µM and 23.9 µM | Potency [9] 55.5 µM and 49 µM and 23.9 µM | Potency [13] 55.5 µM and 49 µM and 23.9 µM | Potency [16] 39.3 µM and 43.6 µM | Potency [20] 24.8 µM
inactive and 54.9 µM (active): Potency [19]
inactive and 43.6 µM (active): Potency [6]
inactive and 49 µM (active): Potency [7]
inactive: Potency [3] | Potency [10] | Potency [12] | Potency [14] | Potency [15] | Potency [17] | Potency [18]

Clc1cccc(Cl)c1NC1=NCCN1
inactive: Potency [1] | Potency [2] | Potency [3] | max response [4] 1.29% and 0.883% | Potency [5] | Potency [6] | Potency [7] | Potency [8] | Potency [9] | Potency [10] | Potency [11] | Potency [12] | Potency [13] | Potency [14] | Potency [15] | Potency [16] | Potency [17] | Potency [18] | Potency [19]

C[n+]1ccn(CCO)c1
inactive: Potency [1] | Potency [2] | Potency [3] | max response [4] 6.1% and 16.8% | Potency [5] | Potency [6] | Potency [7] | Potency [8] | Potency [9] | Potency [10] | Potency [11] | Potency [12] | Potency [13] | Potency [14] | Potency [15] | Potency [16] | Potency [17] | Potency [18] | Potency [19]

O=c1c(O)c(-c2ccc(O)c(O)c2)oc2cc(O)cc(O)c12
inactive: Potency [1] | Potency [2] | Potency [3] | max response [4] -22.5% | Potency [5] | Potency [6] | Potency [7] | Potency [8] | Potency [9] | Potency [11] | Potency [12] | Potency [13] | Potency [14] | Potency [15] | Potency [16] | Potency [20] | Potency [17] | Potency [19]

CCN(CC)CCNC(=O)c1ccc(N)cc1
inactive: Potency [1] | Potency [2] | Potency [3] | max response [4] 3.82% and 1.96% | Potency [5] | Potency [6] | Potency [7] | Potency [8] | Potency [9] | Potency [10] | Potency [11] | Potency [12] | Potency [13] | Potency [14] | Potency [15] | Potency [16] | Potency [17] | Potency [18] | Potency [19]

Oc1ccc(Cc2ccccc2O)cc1
active: Potency [2] 15.5 µM | Potency [4] 14 µM and 17.4 µM | Potency [16] 12.3 µM
inactive: Potency [1] | Potency [3] | Potency [5] | Potency [6] | Potency [7] | Potency [8] | Potency [9] | Potency [10] | Potency [11] | Potency [12] | Potency [13] | Potency [14] | Potency [15] | Potency [17] | Potency [18] | Potency [19]
